Data: PubChem BioAssay AID904 (National Center for Advancing Translational Sciences (NCATS), 2007)
Out of some 55,000 compounds screened, about 530 (0.96%) were called active. Entries that show only a call come without a potency. Not shown: some 7% with an inconclusive outcome. For the sample, actives were picked, then their nearest neighbours and some compounds at random. Values without a mark were called inactive. Calls follow the shape of the dose curve; as a rule, active = well fitted cell-killing curve with a large enough effect; inconclusive = small, poorly fitted or top-dose-only effect; inactive = no such curve, though single readings can be large or run the other way.

Experiment: qHTS Screen for Compounds that Selectively Target Cancer Cells with p53 Mutations: Cytotoxicity of p53 Null Cells at the Nonpermissive Temperature; also: nearly all actives have a fitted effect of over 50% in size
Conditions: H1299 p53-null (neo) cells, 39C, ATPlite viability, 24 h; series mostly up to 46.1 µM
From the text: NIH Chemical Genomics Center [NCGC] NIH Molecular Libraries Screening Centers Network [MLSCN] MLSCN Grant: 1 X01 MH079844-01 Assay Submitter (PI): Dr. SUN, YI, University of Michigan NCGC Assay Overview: Synthetic Lethal Screen for Compounds to Kill Cancer Cells with p53 Mutation. Tumor suppressor gene p53 serves as a major cellular barrier against tumorigenesis. […] The goal of this screening is to identify small molecule probes that selectively kill cancer cells with mutations in p53. This screening was carried out using two lines of H1299 lung cancer cells. The H1299-p53 A138V line express a temperature sensitive p53 mutant (p53ts) in which the mutant p53 protein (A138V) is in the mutant confirmation when grown at 39C (the nonpermissive temperature) and in the wild type conformation when grown at 32C (the permissive temperature). A H1299-neo line (p53 null) grown at both 39C and 32C were used as counter-screens to filter out false positive associated with temperature shifting. The small molecular compounds that selectively target mutant p53-containing cancer cells were selected as candidate probes for further study. A cytotoxicity assay based on the measurement of ATP contents in cells was used in this screen. Concentration-responses of all the compounds in the library collection were determined in qHTS using the cell lines and temperature conditions as above.
NCGC Assay Protocol Summary: Both the H1299-p53A138V and H1299-neo cell lines were provided by Dr.Yi Sun, a PI at the University Michigan. The cells were maintained and cultured at 37C. The resuspended frozen cells were used to plate the cells in the 1536-well assay plates at a density of 600 cells per well in 5 ul medium. The assay plates with the cells were incubated at 37C for 16 to 30 hours before the experiments. The library compounds in DMSO solution were added to the cells in assay plates and incubated 24 hours at 39C (for mutant p53 conformation) or 32C (for normal p53 conformation as control). An ATP_lite assay kit (PerkinElmer) was used to determine the cell viability. Tomaxifen (100uM) was used as the positive control for cell killing. Data were normalized to the controls for basal activity (DMSO only) and 100% killing (100uM tamoxifen). AC50 values were determined from concentration-response data modeled with the standard Hill equation. P53 assay protocol: 1. Reagent; 5 uL H1299-p53A138V or H1299-neo cell cells/well 2. Time; overnight; 37C incubation 3. Compounds; 23 nL; 5.9 nM to 46 uM 4. Controls; 23 nL; Tamoxifen 100 uM 5. Time; 24 hr; 39C incubation 6. Reagent; 3 uL; ATP_Lite reagent 7. Time; 20 min; Room Temperature 8. Detection; Luminescence; Viewlux plate reader Keywords: p53, synthetic lethal, cancer, cell viability, cytotoxicity, H1299 cell line, luminescence, MLSMR, MLSCN, NIH Roadmap, qHTS, NCGC
Potency is read from the fitted curve at half-maximal effect.

Structure (SMILES)	Potency	activity, negative = cell killing
COc1ccc(NC(=O)Cn2c(=O)n(CCC(C)C)c(=O)c3cccnc32)cc1Cl	inactive	
COc1ccc(-c2cc3ccc(OCc4nn[nH]n4)cc3oc2=O)cc1	10 µM (active)	
Cc1cccc(NC(=O)Cn2nc(-c3ccc(Cl)cc3)c3ccccc3c2=O)c1	inactive	
CCOC(=O)c1ccc(NC(=O)Cn2cc(S(=O)(=O)Cc3ccccc3F)c3ccccc32)cc1	inactive	
COc1cc(Cl)c(C)cc1NC(=O)COC(=O)c1cc(SC)ccc1Cl	inactive	
CCc1ccc(CNC(=O)c2cc3cc4ccc(OC)cc4nc3o2)cc1	inactive	
Cc1[nH]c2ccccc2c1/C=N/NC(=O)CNC(=O)c1ccc2c(c1)OCO2		2.07% [at 1.84 µM]
O=C(CN1C(=O)CCn2nc(-c3ccccc3)cc21)NCc1ccccc1	inactive	
Cc1ccc(CCNC(=O)c2ccc(CS(=O)(=O)Cc3cccc(C)c3)o2)cc1	inactive	
CC(C)c1ccc(NC(=O)c2ccc3c(O)c(S(=O)(=O)c4ccccc4)c(=O)[nH]c3c2)cc1	7.94 µM (active)	
Cc1ccccc1CNC(=O)C(=O)NCC(c1cccs1)S(=O)(=O)c1cccs1 (configuration not stated)	inactive	
Cc1ccc(-c2nnc(Nc3ccc(OCC(N)=O)cc3)c3ccccc23)cc1S(=O)(=O)NCC1CCCO1 (configuration not stated)	12.6 µM (active)	
COc1ccc(Nc2cc(C(=O)NCCCN(C)c3ccccc3)c3ccccc3n2)c(OC)c1	inactive	
C/C(CC(=O)Nc1ccc(Cl)cc1)=N\NC(=O)C(=O)NCCO	inactive	
O=C(NC1CCN(C(=S)NCc2ccco2)CC1)c1ccc(F)cc1	inactive	
COc1ccc(OCC(=O)Nc2cccc(C(=O)OCc3cc(=O)n4nc(C)sc4n3)c2)cc1	inactive	
O=C(CC(NCc1cccnc1)C(=O)O)Nc1ccc(O)cc1 (configuration not stated)	inactive	
Clc1ccc(-n2nnnc2-c2cnc(-c3ccccn3)nc2-c2cccs2)cc1	inactive	
Cc1cc2n(n1)C(c1cc(C(C)(C)C)c(O)cc1O)Nc1ccccc1-2 (configuration not stated)	inactive	
COc1cc(-c2cc3n(C)c(C)c(CCC(=O)Nc4ccc(F)cc4)c(=O)n3n2)cc(OC)c1OC	inactive	
N#Cc1c(-c2ccc(F)cc2)cc(C2CC2)nc1SCC(=O)c1cccs1		-5.05% [at 1.84 µM]
Cc1noc(COc2ccccc2OCc2onc(C)c2Cl)c1Cl	inactive	
Cc1ccc(NC(=O)c2sc3nc(N)c(C#N)cc3c2N)cc1		9.07% [at 1.84 µM]
CCOc1ccc(N(Cc2ccccc2)C(=O)c2nc(S(C)(=O)=O)ncc2Cl)cc1	10 µM (active)	

Structure (SMILES)	Potency	activity, negative = cell killing
Cc1nn(Cc2ccc(Cl)cc2)c(Cl)c1/C=N/NC(=O)CNc1ccccc1F	inactive	
COc1ccc(NC(=O)CC2C(=O)OCC3CCCCN32)cc1Cl (configuration not stated)		14% [at 1.84 µM]
O=C(CSc1oc(-c2ccc(F)cc2)nc1S(=O)(=O)c1ccc(Br)cc1)NC1CCCCC1	inactive	
CCOC(=O)c1cc2c(=O)n3ccccc3nc2n(CC2CCCO2)c1=NC(=O)c1ccc(C(C)(C)C)cc1 (configuration not stated)	inactive	
COc1cc(Nc2nc(-c3ccc(OC)c(OC)c3)nc3ccccc23)cc(OC)c1	14.1 µM (active)	
Cc1cc(C)cc(NC(=O)CSc2nc(=O)n(CCN3CCOCC3)c3c2CCC3)c1	inactive	
Cc1ccc2nc(CN3CCN(S(=O)(=O)c4ccc(C)c(C)c4)CC3)oc2c1	inactive	
CCCS(=O)(=O)c1ncc(Cl)c(C(=O)Nc2scc(-c3ccccc3)c2C(=O)OCC)n1	inactive	
CCC(C)NC(=O)Cn1c(=O)n(-c2ccc(Cl)cc2)c(=O)c2c3c(sc21)CCCC3 (configuration not stated)	inactive	
CCOc1ccc(NC(=O)c2cnn(-c3ccccc3)c2-n2cccc2)cc1	inactive	
CC(=O)c1sc(N2C(=O)c3oc4ccccc4c(=O)c3C2c2ccc(C)cc2)nc1C (configuration not stated)	inactive	
Cc1ccc(C)c(Cn2c(CCCNC(=O)C3CCCCC3)nc3ccccc32)c1	inactive	
Cc1ccc(NS(=O)(=O)c2ccc3c(c2)CC(=O)N3)cc1Cl	inactive	
CCOc1cccc2c1N[C@@H](c1ccc(C(=O)O)cc1)[C@H]1CC=C[C@@H]21	inactive	
Cc1nn2c(=O)cc(COC(=O)c3cccc(NC(=O)COc4ccccc4Cl)c3)nc2s1	6.31 µM (active)	
Cc1ccccc1-n1c(C)cc(/C=C2\NC(=O)NC2=O)c1C	8.91 µM (active)	
COc1ccccc1NC(=O)c1cc(S(=O)(=O)NCCc2ccccc2)ccc1F	inactive	
CCCCCCCCC(=O)NCCOc1ccccc1	inactive	
CCC(=O)N1c2ccccc2CC1C(=O)N1CCN(c2ccccc2F)CC1 (configuration not stated)	inactive	
COc1cc(CNC(=O)c2cc3n(n2)CCCN(Cc2cccc(F)c2)C3=O)cc(OC)c1OC	inactive	
CC(=O)c1ccc(NC(=O)c2nc3nc(C)cc(C(F)F)n3n2)cc1	inactive	
COc1ccc(CCNc2nc(-c3ccc(F)cc3)cc(C(F)(F)F)n2)cc1OC	inactive	
COc1ccc2cc(-c3nc(Cl)c4c5c(sc4n3)CC(C)CC5)c(=O)oc2c1 (configuration not stated)	inactive	
